High-throughput results as filed in PubChem BioAssay.
D2 PAM-1 – HTS Assay for Positive Allosteric Modulators of the Human D2 Dopamine Receptor: Primary Screen for Potentiators | 340,000 tested, 0.34% active | HEK293 T-REx D2, calcium flux, EC20 dopamine potentiation | potentiation, % at 10 µM | D(2) dopamine receptor (Homo sapiens), P14416;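 active = potentiation over 3 SD above the plate norm, cut at about 30% in these data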; note: 0% is about no effect
Target sequence (P14416 whole entry, looked up): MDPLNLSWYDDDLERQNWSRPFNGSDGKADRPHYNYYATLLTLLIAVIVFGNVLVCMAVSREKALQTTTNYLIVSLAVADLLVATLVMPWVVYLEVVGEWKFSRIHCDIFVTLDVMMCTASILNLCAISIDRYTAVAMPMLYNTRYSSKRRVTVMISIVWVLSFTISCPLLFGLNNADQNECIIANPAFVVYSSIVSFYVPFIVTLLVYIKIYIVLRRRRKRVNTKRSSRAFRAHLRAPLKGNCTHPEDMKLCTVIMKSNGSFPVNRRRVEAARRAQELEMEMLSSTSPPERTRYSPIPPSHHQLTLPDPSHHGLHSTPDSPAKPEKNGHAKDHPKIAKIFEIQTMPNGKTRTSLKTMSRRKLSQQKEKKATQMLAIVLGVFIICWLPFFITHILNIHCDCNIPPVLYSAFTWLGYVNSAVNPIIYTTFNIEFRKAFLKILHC
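Tetracycline-induced HEK293 T-REx cells force-coupled to calcium signalling expressed D2; compounds were pin-added after a 10 s baseline, read kinetically 180 s, then an EC20 dopamine challenge followed with a further 180 s calcium read.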
D2 ag-1 – HTS Assay for Allosteric Agonists of the Human D2 Dopamine Receptor: Primary Screen for Agonists. activation, % at 2 µM. HEK293 T-REx D2 cells, calcium flux agonist mode. D(2) dopamine receptor (Homo sapiens), P14416. 340,000 tested, 0.53% active;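 active = activation over 3 SD above normal in the single-dose calcium agonist read, cut at about 30% in these data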; note: 0% is about no effect
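Calcium-flux readout, 1 cycle/sec over 180 s following compound pin transfer, in inducible HEK293 Trex D2 cells (force-coupled); dopamine controls included. Positive calcium responses during this window marked compounds as potential agonists.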
D2 PAM-2 – Beta-Arrestin HTS for Positive Allosteric Modulators of the Human D2 Dopamine Receptor: Potentiators. D(2) dopamine receptor (Homo sapiens), P14416. DiscoveRx D2 beta-arrestin cells, luminescence, 90 min; 100% = 57 uM dopamine signal. potentiation, % (concentration not given with the values). 360,000 tested, 0.23% active; in the data active = potentiation above about 50%; inconclusive = mostly about 30% to 49%
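D2 cells co-treated with compound plus 50 nM dopamine (EC20) for 90 min at 37 deg C to detect potentiation. Beta-arrestin recruitment was read as enzyme-fragment luminescence after 1 h at ambient temperature. Full response was set by 57 uM dopamine.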
D2 ag-2 – Beta-Arrestin HTS for Positive Allosteric Modulators of the Human D2 Dopamine Receptor: Agonists. activation, % (concentration not given with the values). DiscoveRx PathHunter D2 beta-arrestin, luminescence, 90 min; 100% = 57 uM dopamine signal. 360,000 tested, 0.084% active. D(2) dopamine receptor (Homo sapiens), P14416; in the data active = activation above about 40%; inconclusive = between about 15% and that limit
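DiscoveRx PathHunter D2 beta-arrestin cells (2,100/well) attached overnight, then compound-stimulated 90 min at 37 C in HBSS/10 mM HEPES/0.1% Tween-20 buffer; beta-galactosidase complementation read by luminescence after 1 h at ambient temperature. Dopamine 57 uM final (EC100) as control.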
D2 antag – HTS Assay for Allosteric Antagonists of the Human D2 Dopamine Receptor: Primary Screen for Antagonists. D(2) dopamine receptor (Homo sapiens), P14416. HEK293 TREx D2 cells, calcium flux, dopamine EC80. inhibition, % at 10 µM. 340,000 tested, 2% active; in the data active = inhibition above about 30%; inactive = below that, where a call was filed; note: 0% is about no effect
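In this primary screen, negative modulation is detected by tracking calcium flux after an EC80 dopamine challenge in inducible HEK293 T-REx D2 cells preexposed to test compound for 180 s.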
The depositor's hits bear a star. An excerpt weighted towards active compounds, which were near 2.4% of everything screened.

For S=c1[nH]nc(Cc2c[nH]c3ccccc23)o1 the results were D2 PAM-1 1, D2 ag-1 1, D2 PAM-2 15, D2 ag-2 1 and D2 antag 41*.
Screening CC(C)CNS(=O)(=O)c1ccc(OCC(=O)Nc2ccc3c(c2)OCCO3)cc1 returned D2 PAM-1 -2, D2 ag-1 -3, D2 PAM-2 0, D2 ag-2 -19 and D2 antag 18.
Screening CCOc1ccccc1NC(=O)CSC1=Nc2ccccc2C2=NC(CC(=O)NC3CCCCC3)C(=O)N12 (stereo not drawn) returned D2 PAM-1 5 and D2 ag-1 -1.
For Cc1ccc(S(=O)(=O)Cc2ccc(C(=O)N3CCc4ccccc4C3)o2)cc1 the results were D2 PAM-1 58*, D2 ag-1 0, D2 PAM-2 -10, D2 ag-2 1 and D2 antag -16.
For CC(C)n1c(=O)c2oc3ccccc3c2n(Cc2ccccc2F)c1=O the results were D2 ag-1 0.
`CCOC(=O)N1CCC(=NNC(=O)Cn2ccc(C(F)(F)F)n2)CC1` gave D2 PAM-1 33*, D2 ag-1 0, D2 PAM-2 -2, D2 ag-2 0 and D2 antag -22.
CCOc1ccc(NC(=O)c2ccc(-c3cccc(Cl)c3C)o2)cc1 was read as D2 PAM-1 -5 and D2 ag-1 0.
Screening Cc1nc(-c2cccc(F)c2)sc1CCNC(=O)c1c(F)cccc1Cl returned D2 PAM-1 8 and D2 ag-1 -2.
O=C(CN1C(=O)CCc2cc(S(=O)(=O)N3CCOCC3)ccc21)NCc1ccccc1 was read as D2 PAM-1 0 and D2 ag-1 2.
For Cc1ccc2oc(C(=O)Nc3cccc(Cl)c3)cc(=O)c2c1 the results were D2 PAM-1 10 and D2 ag-1 -1.
CN1C(=O)C(N=Nc2ccccc2C(=O)O)N(C)C1=S (stereo not drawn) was read as D2 PAM-1 3, D2 ag-1 9, D2 PAM-2 -8, D2 ag-2 -3 and D2 antag 40*.
Screening CC(NCC(=O)Nc1cc(S(=O)(=O)N2CCOCC2)ccc1N1CCOCC1)c1ccco1 (stereo not drawn) returned D2 PAM-1 8, D2 ag-1 1, D2 PAM-2 -2, D2 ag-2 5 and D2 antag 64*.
`COc1cc(C(=O)Nc2ccc(S(=O)(=O)NC(C)(C)C)cc2)cc(OC)c1OC` gave D2 PAM-1 -1, D2 ag-1 0, D2 PAM-2 -2, D2 ag-2 1 and D2 antag -22.
Screening CN1CCN(c2nc(-c3cccs3)nc3ccccc23)CC1 returned D2 PAM-1 -20, D2 ag-1 0, D2 PAM-2 -21, D2 ag-2 -6 and D2 antag 32*.
Screening COc1ccc(Nc2ccc3c(c2)=NC2(CCCCC2)[N+]=3[O-])cc1 returned D2 PAM-1 -7, D2 ag-1 0, D2 PAM-2 -14, D2 ag-2 -3 and D2 antag 4.
COc1ccccc1NS(=O)(=O)c1ccc(C(=O)NCC(c2ccco2)N(C)C)cc1 (stereo not drawn) was read as D2 PAM-1 -12, D2 ag-1 1, D2 PAM-2 -3, D2 ag-2 -1 and D2 antag -12.
For Brc1cccc(OCCCNC2CCCC2)c1 the results were D2 PAM-1 -26, D2 ag-1 8, D2 PAM-2 -24, D2 ag-2 -6 and D2 antag 58*.
For O=C(O)c1nn(CCOc2ccccc2F)c(=O)c2ccccc12 the results were D2 PAM-1 33*, D2 ag-1 1, D2 PAM-2 -4, D2 ag-2 -8 and D2 antag -11.
Screening CCSc1ncc(Cl)c(C(=O)Nc2sc(C(C)=O)c(C)c2C(=O)OC)n1 returned D2 PAM-1 10 and D2 ag-1 1.
